APOBEC3G inh – inhibitors of human APOBEC3G DNA deaminase. inhibition, % at 20 µM. Q9HC16. actives 0.28% (n = 330,000). recombinant A3G, ssDNA deamination FAM/TAMRA fluorescence;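 active = inhibition of at least 40% at 20 µM, with no more than 30% in the related APOBEC3A deaminase screen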
LANA-H2A inh – blocks KSHV LANA binding to histone H2A/H2B; Q9QR71; cell-free LANA-H2A/H2B peptide, fluorescence polarization; inhibition, % (test concentration not listed); actives 0.6% (n = 320,000); in the data active = inhibition mostly above about 10%, no sharp cut-off; inactive = mostly below about 6.7%
APOBEC3A inh – human APOBEC3A DNA deaminase inhibition; AID 493011; inhibition, % at 20 µM; P31941; recombinant A3A, FAM/TAMRA ssDNA deamination fluorescence; actives 0.41% (n = 330,000);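 active = at least 40% inhibition at 20 µM here, with at most 30% in a related deaminase screen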
HDAC3 inh – blocks human histone deacetylase 3 | O15379 | recombinant HDAC3, fluorogenic peptide/trypsin coupled, fluorescence | inhibition, % at 8.3 µM | actives 0.15% (n = 320,000) | AID 2718; in the data active = inhibition above about 26%, passing the limit was not always enough; inconclusive = no clear call, values can overlap the other calls
Target sequence (O15379 whole entry, looked up): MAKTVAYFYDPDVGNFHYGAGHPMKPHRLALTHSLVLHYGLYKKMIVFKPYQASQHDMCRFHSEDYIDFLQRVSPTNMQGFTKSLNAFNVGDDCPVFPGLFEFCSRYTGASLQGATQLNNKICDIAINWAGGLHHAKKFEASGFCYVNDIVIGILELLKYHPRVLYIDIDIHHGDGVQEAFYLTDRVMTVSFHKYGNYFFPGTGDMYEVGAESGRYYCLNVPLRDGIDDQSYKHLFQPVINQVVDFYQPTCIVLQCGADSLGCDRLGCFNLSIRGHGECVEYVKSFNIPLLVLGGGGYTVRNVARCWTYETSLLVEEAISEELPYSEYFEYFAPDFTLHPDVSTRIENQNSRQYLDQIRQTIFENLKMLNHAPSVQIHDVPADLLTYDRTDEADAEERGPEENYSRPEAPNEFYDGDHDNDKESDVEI
A number is an active result; – = inactive; ? = inconclusive; · = no result shown; + = active, no number. Most compounds without a hit are left out; they make up all but 1.4% or so of the library.

SMILES	APOBEC3G inh	LANA-H2A inh	APOBEC3A inh	HDAC3 inh
O=C(NC1CCCCCC1)C1CCN(S(=O)(=O)c2ccc(F)cc2)CC1	–	–	–	–
CCOC(=O)C1C(=O)C=C(C)C(C(=O)OCC)C1c1cccc([N+](=O)[O-])c1 (stereo not given)	–	27	–	–
Cc1cc(C)n(CC(=O)O)c(=O)c1[N+](=O)[O-]	–	–	–	–
CC(C)OC(=O)c1ccc(OC(=O)c2cccnc2)cc1	–	–	–	46.7
CC(=O)Oc1ccccc1/C=C/c1nc2ccccc2c(=O)o1	–	–	–	–
O=C(/C=C/c1ccccc1)Nc1ncn[nH]1	–	14.4	–	–
Cn1c(=O)c(NCCO)c2c3c(cccc31)C(=O)c1ccccc1-2	–	185	–	–
CCN(CC)c1ccc(C2=NNC(=O)CC2C)cc1[N+](=O)[O-] (stereo not given)	–	20	–	–
CCOC(=O)CSc1nc(N2CCOCC2)c2c(c1C#N)CC(C)(C)N(C)C2	–	15.2	–	–
CCOc1ccccc1NC(=O)COC(=O)c1ccc2ccccc2n1	–	111	–	–
COc1ccc2c3c(cccc13)C(=O)CC2	·	+	·	–
CS(=O)c1ccccc1O (stereo not given)	–	38.7	–	–
Cn1nnnc1SCC(=O)Nc1ccc(Br)cc1Br	–	–	–	–
S=c1[nH]nc(Nc2cccc(Cl)c2)s1	–	–	–	–
CCCCOC(=O)CSc1nc2c(c(=O)[nH]c(=O)n2C)n1C/C=C(\C)Cl	–	12	–	–
Cc1ccccc1SCC(=O)Nc1cc(C(F)(F)F)ccc1N1CCOCC1	–	–	–	–
COc1ccc(S(=O)(=O)N2CCC3(CC2)OCCN3S(=O)(=O)c2ccc(C)cc2)cc1OC	–	–	–	–
CC(C)c1ccc(N(CC(=O)NC2CCCCC2)C(=O)CNC(=O)c2ccco2)cc1	–	39	–	–
Cc1ccc(N2C(=O)N(CC(=O)Nc3ccc(C)c(C)c3[N+](=O)[O-])C(=O)C2C)cc1 (stereo not given)	–	130	–	–
CCOC(=O)C1C(=O)C=C(c2ccc([N+](=O)[O-])cc2)CC1c1ccccc1 (stereo not given)	–	–	–	–
Cn1cc(CN2CCN(c3ccccc3)CC2)c2ccccc21	–	13	–	–
O=C(O)c1ccccc1C(=O)NCc1ccccc1	–	–	–	–
O=C(CCc1ccccc1)N[C@@H]1c2ccccc2CC[C@H]1OCc1ccccc1	–	·	–	·
CCCn1c(SCC(=O)Nc2ccc3c(c2)OCCO3)n[nH]c1=O	–	·	–	·
COc1cccc(C2CC(=O)N3CN(c4cccc(Cl)c4C)CSC3=C2C#N)c1OC (stereo not given)	–	–	–	51
SMILES	APOBEC3G inh	LANA-H2A inh	APOBEC3A inh	HDAC3 inh
N#CCSc1ccccc1NC(=O)CN1C(=O)C(=O)N(Cc2ccccc2)C1=O	–	–	–	?
COc1ccc(N(CC(=O)Nc2cccc(N(C)S(C)(=O)=O)c2)S(=O)(=O)c2ccc(F)cc2)cc1	–	152.2	–	–
S=C(NCc1cccnc1)Nc1ccc(Oc2ccc(Cl)cc2)cc1	–	–	–	–
Cc1ccc2[nH]c(=O)c(CN(Cc3ccco3)C(=O)CN3CCCC(C)C3)cc2c1 (stereo not given)	–	–	–	–
Cc1ccc(C(=O)OCC(=O)Nc2cc(C(C)(C)C)no2)c(C)c1	–	12.1	–	–
COc1cccc2cc(-c3ccnc(N)n3)oc12	–	–	–	–
CC1(C)CCC[C@]2(C)C(CS(=O)c3ccccc3)=C(C=O)CC[C@@H]12 (stereo not given in full)	–	–	–	·
COc1cc2c(cc1OC)-c1n[nH]c(=S)n1C(C)(C)C2	48	–	–	–
COc1ccc(/C=C/C(=O)Nc2cc(S(=O)(=O)N3CCOCC3)ccc2C)cc1OC	–	+	–	–
COc1cccc(CC(=O)NNC(=O)CN(C)S(=O)(=O)c2ccc(C)cc2)c1	–	–	–	–
CN(C)C1=NC[C@H](Cc2ccccc2)N1CC1CCC(C(C)(C)C)CC1 (stereo not given in full)	–	–	–	–
CC(C)=CCC/C(C)=C/CNC(=O)C[C@H]1C[C@H](C(=O)N2CCOCC2)[C@@]2(CCC3CCCC3)c3[nH]c4cc(CCC(=O)N(C)C)ccc4c3CCN2C1=O	–	·	–	·
O=C(NC(=S)NC1CCC(O)CC1)c1ccco1 (stereo not given)	–	–	–	–
COC(=O)C1=C(C)NC(C)=C(C(=O)OC)C1C1CC=CCC1 (stereo not given)	–	8.1	–	–
O=C1N[C@H](Cc2ccccc2)COC(=O)[C@@H](Cc2ccc(F)cc2)CC/C=C/C[C@H]1CC(=O)N(CCO)Cc1ccccc1	–	–	–	28.7
